# An excerpt weighted towards active compounds, which were near 3.4% of everything screened.
# TWEAK Fn14 block – inhibitors of TWEAK-Fn14 signaling, primary screen, luciferase reporter cells, uHTS | TWEAK-stimulated Fn14 reporter cells, luciferase luminescence, 8 h | actives 2% (n = 360,000) | inhibition, % at 10 µM | AID 1159606, 2016; in the data active means inhibition above about 50%
# EBV LMP1 NFkB – EBV LMP1-driven NF-kappaB luciferase reporter inhibitors, primary screen, cell-based, luminescence, single point. AID 504558, 2011. inhibition, % at 12.5 µM. LMP1-induced NF-kappaB luciferase reporter cells. actives 0.69% (n = 350,000); in the data active means inhibition above about 41%;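 further: 0% = neutral control wells and 100% = reference inhibitor control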
# TRPM1 prom inh – inhibitors of MITF-dependent TRPM1 promoter reporter, primary screen, cell-based, SK-MEL-5, single point, luciferase. SK-MEL-5 TRPM1 promoter luciferase, 24 h. inhibition, % at 12.5 µM. actives 0.83% (n = 330,000);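 active means mean inhibition across replicates of 60% or more, whatever share of single replicates reaches that level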
# Shn3 3UTR inh – reduction of Shn3 3'UTR firefly luciferase signal, primary screen, Schnurri-3 inhibitor project, cell-based, Clone20 osteoblasts, set 2; AID 588674, 2011; inhibition, % at 12.5 µM; actives 0.52% (n = 360,000); Clone20 osteoblast Shn3 3'UTR firefly luciferase, 24 h;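 active means mean inhibition of at least 75% with every replicate also reaching 75%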;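 further: 0% = median of neutral control wells and 100% = pilot-screen positive control compound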
# HIF-2a block – HIF-2a reporter inhibitors, primary screen, luminescence, 786-0 RCC cells; actives 0.72% (n = 360,000); inhibition, % at 18.8 µM; 786-0 RCC cells HIF-2a reporter, luciferase luminescence, overnight;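 active means inhibition of the luminescence signal of 40% or more relative to plate controls, in a single-dose primary screen at 18.75 µM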
# TROY NFkB inh – inhibitors of TROY-driven NF-kB signaling, primary screen, Q293 LMP1-TROYcd cells, NF-kB luciferase, uHTS; AID 1347056, 2019; actives 0.98% (n = 360,000); inhibition, % at 10 µM; Q293 LMP1-TROYcd NF-kB luciferase reporter, 4 h;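 active means compounds whose plate-normalised and pattern-corrected inhibition of the luciferase reporter signal at the single screening dose is 50% or more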
# Active calls of the source: *; nt = no result given.
SMILES,TWEAK Fn14 block,EBV LMP1 NFkB,TRPM1 prom inh,Shn3 3UTR inh,HIF-2a block,TROY NFkB inh
CC(NC(N)=O)C(=O)Nc1ccc(Cl)c(S(=O)(=O)Nc2ccc(Cl)cc2)c1 (centres undefined),11,-1,-6,-6,11,-18
O=C1/C(=C\c2ccccc2)CN(C(=O)CCN2CCCCC2)C/C1=C/c1ccccc1,106*,-32,109*,94*,90*,69*
Cc1c(/C=N/n2cnnc2)c2ccccc2n1CCOc1ccc(Cl)cc1,48,4,0,58,11,54*
Cc1cc(-c2nc3cc(F)ccc3s2)ccc1N,75*,11,-11,-10,-44,34
COc1ccc(-n2c(C)c(C(C)=O)c3cc(OC(C)=O)ccc32)cc1,84*,60*,3,18,35,52*
CC1N(C)c2cc(NC(=O)c3ccco3)ccc2C1(C)C (centres undefined),49,-8,-20,22,-194,53*
Cn1c(N)c(C(=O)CN2CCN(S(=O)(=O)c3ccccc3C#N)CC2)c(=O)n(C)c1=O,-7,2,nt,-25,-3,9
COc1cccc(S(=O)(=O)N(C)C[C@@H]2OCc3cn(nn3)CCCC(=O)N([C@H](C)CO)C[C@H]2C)c1,6,-6,nt,1,-10,-10
O=C(Nc1nc2ccc(Br)cc2s1)c1ccco1,46,-12,-40,-21,-180,-28
Cc1cn([C@H]2C[C@H](O)[C@@H](CNC(=O)c3ccccn3)O2)c(=O)[nH]c1=O,22,18,nt,-11,6,8
COCCCNc1ccn2nc(-c3cccc(Cl)c3)cc2n1,34,nt,nt,-62,-278,3
COc1ccccc1C(=O)O/N=C(\N)c1ccccn1,74*,22,-6,-38,-148,55*
Cc1cccc2c1NC(=O)/C2=C\C(=O)c1cccs1,42,12,32,16,45*,6
CCOc1ccc2nc(N/C(N)=N/C(=S)Nc3ccc(OC)cc3)nc(C)c2c1,-11,-1,-5,37,-17,-9
CCC(=O)NC(c1cc(Cl)c2cccnc2c1O)C(C)C (centres undefined),12,47*,38,69,16,-13
CSCCC(NS(=O)(=O)c1ccccc1)C(=O)OC(C)C(=O)Nc1ccc(Cl)cn1 (centres undefined),6,5,3,-15,2,4
CCOc1ccc(-n2c(-c3ccccc3)c[n+]3c2CCC3)cc1,10,7,33,84*,10,23
CCc1nn2cc(-c3ccccc3)nc2s1,93*,66*,19,36,22,84*
CCCS(=O)(=O)NC(=O)C1(C)CCN(C(=O)c2ccc(C(F)(F)F)cc2)C1 (centres undefined),-13,nt,nt,-2,-6,-3
O=C(Cc1ccccc1)NC(Nc1ccccc1)C(Cl)(Cl)Cl (centres undefined),-6,-5,12,4,17,10
CC(NC(=O)OCc1ccccc1)C(=O)Oc1cc2oc(=O)cc(-c3ccccc3)c2cc1Cl (centres undefined),71*,9,-2,0,5,37
COC(=O)[C@@H](Cc1c[nH]c2ccccc12)NC(=O)C1CCCN(S(=O)(=O)c2ccc(C)cc2)C1 (some centres undefined),12,5,15,9,17,-4
Cc1ccc2cc(CN(Cc3ccco3)C(=O)NCc3ccccc3)c(=O)[nH]c2c1C,22,1,11,23,-108,50*
O=C(Nc1ccc2nc(-c3ccco3)c(-c3ccco3)nc2c1)NC1CC1,73*,-3,-46,-4,-48,4
CCCOc1ccccc1OCC(=O)N1CCN(S(=O)(=O)c2ccc(Cl)cc2)CC1,-4,-3,0,-10,1,1
SMILES,TWEAK Fn14 block,EBV LMP1 NFkB,TRPM1 prom inh,Shn3 3UTR inh,HIF-2a block,TROY NFkB inh
O=c1cc(-c2ccccc2)cc(-c2ccccc2)n1O,-57,27,15,92*,-22,-62
CC(C)OCCCNc1ccc(N2C(=O)CCCC2=O)cc1[N+](=O)[O-],22,-19,-5,9,2,-1
Cc1cc(Br)c2c(c1)/C(=C/C(=O)c1cccs1)C(=O)N2,14,-3,51,97*,24,18
Cn1nc(-c2ccc(Cl)cc2)nc2c(=O)n(C)c(=O)nc1-2,nt,nt,nt,118*,nt,nt
COc1ccc(-c2cc(C(=O)N3CCOCC3)no2)cc1,65*,29,10,-6,-21,41
CCC(=O)NC(c1cc(Cl)c2cccnc2c1O)C1CC1 (centres undefined),17,40*,34,78,15,4
O=C(O)C(=O)/C(=C\c1ccc(Cl)cc1)c1ccc2ccccc2n1,34,-41,-42,-116,-199,53*
O=C(CNC(=O)c1ccccc1)N/N=C/c1ccc([N+](=O)[O-])s1,-8,13,63*,12,-13,-22
O=c1oc2ccccc2c2oc3cc(O)c(O)cc3c12,-33,8,-60,-24,-10,-23
COC(=O)Cn1c(O)c(N=NC(=O)CNC(=O)COc2cccc(C)c2)c2ccccc21,-4,-1,11,-12,2,8
O=C(Nc1ccc2c(c1)OCO2)c1ccc2sc([C@@H]3O[C@H](CO)[C@@H](O)[C@H]3O)nc2c1,25,nt,nt,-18,-122,-5
CCCCCc1ccc(-c2ccc(/C=C/C(=O)O)cc2)nc1,60*,43*,10,21,74*,-31
O=C(NCc1cccc(C(F)(F)F)c1)c1csc([C@@H]2C[C@H](O)[C@@H](CO)O2)n1,8,nt,nt,2,0,3
Cc1ccccc1N1CC(=O)N(c2ccccc2C)CC1=O,-13,-5,20,-5,16,-6
Cc1cc(CNC(=O)c2ccc3oc(C(C)C)nc3c2)nn1C,0,1,1,-11,-2,21
COCCN1CC(C(=O)NCCc2nc(C)c(C)s2)CCC1=O (centres undefined),0,-8,-3,9,-4,-14
COc1ccc(C(=O)Nn2c(C)nc3ccccc3c2=O)cc1OC,-8,7,9,-19,14,59*
O=C(NC1CC1)c1ccc2sc([C@H]3C[C@H](O)[C@@H](CO)O3)nc2c1,-6,nt,nt,5,1,-6
COc1ccccc1NC(=O)N(C)C[C@H]1Oc2ncc(Br)cc2C(=O)N([C@H](C)CO)C[C@H]1C,-3,0,nt,5,1,-9
COc1cc(NC(=O)COc2ccc(Cl)cc2)ccc1-c1cc2ccccc2oc1=O,59*,-7,22,11,3,28
CCCOc1ccc(NC(=O)CC2C(=O)N(c3ccc(OCC)cc3)C(=S)N2C2CC2)cc1 (centres undefined),-13,-5,75*,22,7,-5
